Laboratory results as given in PubChem BioAssay (NCI).
This is part of a sample that, as a whole, favours compounds with a hit. Of some 83,000 tested, about 20% had one in any assay.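 Values shown are percent growth following 48 h exposure of cells in 96-well plates to a single concentration of compound; below 10 was considered active.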 Active and inactive are the calls of the source.

Key:
Test in all cases: NCI-60 one-dose screen, 48 h (100 = growth as untreated, 0 = no growth, -100 = all killed)
Conditions in all cases: 10 µM unless noted
SK-MEL-2 melanoma = system: SK-MEL-2 melanoma
EKVX NSCLC = system: EKVX NSCLC
SN12C renal = system: SN12C renal
UO-31 renal = system: UO-31 renal
TK-10 renal = system: TK-10 renal
ACHN renal = system: ACHN renal
A498 renal = system: A498 renal
CCRF-CEM leukemia = system: CCRF-CEM leukemia
MOLT-4 leukemia = system: MOLT-4 leukemia
SR leukemia = system: SR leukemia
RPMI-8226 leukemia = system: RPMI-8226 leukemia
OVCAR-8 ovarian = system: OVCAR-8 ovarian
OVCAR-5 ovarian = system: OVCAR-5 ovarian
OVCAR-4 ovarian = system: OVCAR-4 ovarian
SK-OV-3 ovarian = system: SK-OV-3 ovarian
IGROV1 ovarian = system: IGROV1 ovarian
OVCAR-3 ovarian = system: OVCAR-3 ovarian
HS 578T breast = system: HS 578T breast
NCI/ADR-RES ovarian = system: NCI/ADR-RES ovarian

Measured: growth

C=C1C(=O)O[C@H]2[C@H]1CC/C(COC(=O)c1ccc(Cl)nc1)=C\CC[C@@]1(C)O[C@@H]21
active: UO-31 renal -39% | TK-10 renal -8.78% | ACHN renal -20.6% | CCRF-CEM leukemia -32.1% | MOLT-4 leukemia -28.6% | SR leukemia -13.2% | RPMI-8226 leukemia -30% | OVCAR-8 ovarian -8.23% | OVCAR-3 ovarian -42.1%
inactive: SK-MEL-2 melanoma 40.4% | EKVX NSCLC 10.2% | SN12C renal 12.9% | A498 renal 87.2% | OVCAR-5 ovarian 27.2% | OVCAR-4 ovarian 27.9% | SK-OV-3 ovarian 99.3% | IGROV1 ovarian 13.1% | HS 578T breast 61.2% | NCI/ADR-RES ovarian 42.1%

Clc1ccc(OCc2nc(-c3ccccc3)n[nH]2)c(Cl)c1
inactive: SK-MEL-2 melanoma 103% | EKVX NSCLC 93.8% | SN12C renal 96.6% | UO-31 renal 77.1% | TK-10 renal 122% | ACHN renal 98% | A498 renal 104% | CCRF-CEM leukemia 85.9% | MOLT-4 leukemia 98.7% | SR leukemia 97.1% | RPMI-8226 leukemia 94% | OVCAR-8 ovarian 96.5% | OVCAR-5 ovarian 99.7% | OVCAR-4 ovarian 98.1% | SK-OV-3 ovarian 80.9% | IGROV1 ovarian 97.6% | OVCAR-3 ovarian 108% | HS 578T breast 88.6% | NCI/ADR-RES ovarian 101%

C=C1C(=O)O[C@H]2[C@H]1CC/C(COC(=O)c1ccc(Br)cc1)=C\CC[C@@]1(C)O[C@@H]21
inactive: A498 renal 100% | SK-OV-3 ovarian 111% | HS 578T breast 17.8% | NCI/ADR-RES ovarian 24.7%
active: SK-MEL-2 melanoma -24.5% | EKVX NSCLC -41.3% | SN12C renal -22% | UO-31 renal -89.8% | TK-10 renal 8.28% | ACHN renal -93.4% | CCRF-CEM leukemia -17.5% | MOLT-4 leukemia -27.2% | SR leukemia -27.5% | RPMI-8226 leukemia -44.5% | OVCAR-8 ovarian -36.6% | OVCAR-5 ovarian 1.16% | OVCAR-4 ovarian -14.3% | IGROV1 ovarian -57.6% | OVCAR-3 ovarian -81.2%

COc1ccc(OC)c(NCC(=O)n2nc(/C=C\c3ccc(O)c(OC)c3)cc2/C=C\c2ccc(O)c(OC)c2)c1
active: SK-MEL-2 melanoma 0.648% | UO-31 renal 5.1% | CCRF-CEM leukemia 5.46% | MOLT-4 leukemia 7.73% | SR leukemia 0.623% | RPMI-8226 leukemia -8.66% | OVCAR-8 ovarian 7.25% | SK-OV-3 ovarian -3.5%
inactive: EKVX NSCLC 28.7% | SN12C renal 21.5% | TK-10 renal 16.4% | ACHN renal 18.6% | A498 renal 34.1% | OVCAR-5 ovarian 25.3% | OVCAR-4 ovarian 39.2% | IGROV1 ovarian 11.6% | OVCAR-3 ovarian 12% | HS 578T breast 22.2% | NCI/ADR-RES ovarian 20.4%

COc1cc2nc(C(=O)N3CCCCC3)cc(Nc3ccccc3)c2cc1OC
inactive: SK-MEL-2 melanoma 99.5% | EKVX NSCLC 97.3% | SN12C renal 98.9% | UO-31 renal 82.4% | TK-10 renal 98.6% | ACHN renal 96.4% | A498 renal 91% | CCRF-CEM leukemia 101% | MOLT-4 leukemia 97.3% | SR leukemia 81.7% | RPMI-8226 leukemia 87.6% | OVCAR-8 ovarian 98.3% | OVCAR-5 ovarian 109% | OVCAR-4 ovarian 100% | SK-OV-3 ovarian 108% | IGROV1 ovarian 98.3% | OVCAR-3 ovarian 93.9% | HS 578T breast 95% | NCI/ADR-RES ovarian 95.4%

C=C1C(=O)O[C@H]2[C@H]1CC/C(COC(=O)c1ccccc1)=C\CC[C@@]1(C)O[C@@H]21
inactive: SK-MEL-2 melanoma 15% | EKVX NSCLC 11.5% | A498 renal 99.4% | SK-OV-3 ovarian 95.4% | HS 578T breast 44% | NCI/ADR-RES ovarian 36.2%
active: SN12C renal -22.4% | UO-31 renal -95.7% | TK-10 renal -0.228% | ACHN renal -83.7% | CCRF-CEM leukemia -26% | MOLT-4 leukemia -22.2% | SR leukemia -14.1% | RPMI-8226 leukemia -36.4% | OVCAR-8 ovarian -34.3% | OVCAR-5 ovarian 2.5% | OVCAR-4 ovarian 5.21% | IGROV1 ovarian -24.9% | OVCAR-3 ovarian -44.5%

COc1ccccc1S(=O)(=O)Nc1ccc2c3c(cc(-c4cnn(C5CC5)c4)nc13)C(=O)N2C
inactive: SK-MEL-2 melanoma 78.6% | EKVX NSCLC 56.1% | SN12C renal 76.7% | UO-31 renal 34.9% | TK-10 renal 48.2% | ACHN renal 68% | A498 renal 59.3% | CCRF-CEM leukemia 76.9% | MOLT-4 leukemia 56.3% | SR leukemia 51.3% | RPMI-8226 leukemia 10% | OVCAR-8 ovarian 70.1% | OVCAR-5 ovarian 72.6% | OVCAR-4 ovarian 62.2% | SK-OV-3 ovarian 55.8% | IGROV1 ovarian 59.2% | OVCAR-3 ovarian 69.8% | HS 578T breast 55.9% | NCI/ADR-RES ovarian 59%

CC/C(=C(\CC)c1ccc(OCCN(CC)CC)cc1)c1ccc(OCCN(CC)CC)cc1
inactive: EKVX NSCLC 38% | SN12C renal 68.6% | UO-31 renal 24.4% | TK-10 renal 48.6% | ACHN renal 42.5% | A498 renal 43.4% | CCRF-CEM leukemia 38.9% | MOLT-4 leukemia 42.6% | RPMI-8226 leukemia 18.3% | OVCAR-8 ovarian 53.3% | OVCAR-5 ovarian 38.7% | OVCAR-4 ovarian 38.1% | SK-OV-3 ovarian 64.2% | IGROV1 ovarian 59.9% | OVCAR-3 ovarian 45.5% | NCI/ADR-RES ovarian 57.6%
active: SK-MEL-2 melanoma -8.16% | SR leukemia -8.6%

ClC1c2ccccc2CCc2ccccc21
inactive: SK-MEL-2 melanoma 87.8% | EKVX NSCLC 94% | SN12C renal 103% | UO-31 renal 60% | TK-10 renal 101% | ACHN renal 95.8% | A498 renal 102% | CCRF-CEM leukemia 98.7% | MOLT-4 leukemia 107% | SR leukemia 89.2% | RPMI-8226 leukemia 92% | OVCAR-8 ovarian 94.7% | OVCAR-5 ovarian 86.4% | OVCAR-4 ovarian 85.9% | SK-OV-3 ovarian 91.2% | IGROV1 ovarian 72.5% | OVCAR-3 ovarian 100% | NCI/ADR-RES ovarian 116%

COc1ccc(/C=C/C(=O)/C=C(/C=C/c2ccc(OC)c(OC)c2OC)OB(F)F)c(OC)c1OC
active: ACHN renal -16.4% | CCRF-CEM leukemia -2.62% | MOLT-4 leukemia 3.43% | SR leukemia 0.627% | RPMI-8226 leukemia 2.74% | OVCAR-3 ovarian 5.1%
inactive: SK-MEL-2 melanoma 76% | EKVX NSCLC 65.8% | SN12C renal 20.6% | UO-31 renal 16.8% | TK-10 renal 35.6% | A498 renal 95.1% | OVCAR-8 ovarian 10% | OVCAR-5 ovarian 62.9% | OVCAR-4 ovarian 47.4% | SK-OV-3 ovarian 76.8% | IGROV1 ovarian 26.3% | HS 578T breast 23.6% | NCI/ADR-RES ovarian 32.5%

Cc1cccc(NCS(=O)(=O)O)c1
inactive: SK-MEL-2 melanoma 109% | EKVX NSCLC 98.7% | SN12C renal 112% | UO-31 renal 93% | TK-10 renal 98.5% | ACHN renal 107% | A498 renal 111% | CCRF-CEM leukemia 102% | MOLT-4 leukemia 102% | SR leukemia 107% | RPMI-8226 leukemia 102% | OVCAR-8 ovarian 88.6% | OVCAR-5 ovarian 107% | OVCAR-4 ovarian 109% | SK-OV-3 ovarian 97.4% | IGROV1 ovarian 102% | OVCAR-3 ovarian 116% | HS 578T breast 104% | NCI/ADR-RES ovarian 105%

NN=C(c1ccc(Cl)cc1)c1ccc(Cl)cc1
inactive: SK-MEL-2 melanoma 121% | EKVX NSCLC 108% | SN12C renal 105% | UO-31 renal 81.8% | TK-10 renal 110% | ACHN renal 101% | A498 renal 96% | CCRF-CEM leukemia 89.3% | MOLT-4 leukemia 97.8% | SR leukemia 104% | RPMI-8226 leukemia 102% | OVCAR-8 ovarian 104% | OVCAR-5 ovarian 95% | OVCAR-4 ovarian 103% | SK-OV-3 ovarian 105% | IGROV1 ovarian 119% | OVCAR-3 ovarian 107% | NCI/ADR-RES ovarian 108%

O=C(O)c1ccccc1C(=O)c1ccc(I)cc1
inactive: SK-MEL-2 melanoma 91.2% | EKVX NSCLC 97.5% | SN12C renal 104% | UO-31 renal 99.4% | TK-10 renal 95.6% | ACHN renal 104% | A498 renal 115% | CCRF-CEM leukemia 99.9% | MOLT-4 leukemia 94.3% | SR leukemia 101% | RPMI-8226 leukemia 97.7% | OVCAR-8 ovarian 107% | OVCAR-5 ovarian 107% | OVCAR-4 ovarian 109% | SK-OV-3 ovarian 96.4% | IGROV1 ovarian 98.4% | OVCAR-3 ovarian 107% | HS 578T breast 104% | NCI/ADR-RES ovarian 97.5%

FC(F)(F)c1cn(CCN2CCOCC2)c2ncnc(Cl)c12
inactive: SK-MEL-2 melanoma 41.3% | EKVX NSCLC 92.6% | SN12C renal 71.2% | TK-10 renal 113% | ACHN renal 64.7% | A498 renal 105% | CCRF-CEM leukemia 12.3% | MOLT-4 leukemia 40.4% | RPMI-8226 leukemia 99% | OVCAR-8 ovarian 18.7% | OVCAR-5 ovarian 106% | OVCAR-4 ovarian 82.4% | SK-OV-3 ovarian 101% | IGROV1 ovarian 13.4% | OVCAR-3 ovarian 63.3% | HS 578T breast 81.9% | NCI/ADR-RES ovarian 92.8%
active: UO-31 renal -85.5% | SR leukemia -40.3%

O=C(Nc1ccc(F)cc1)Nc1ccc(Cl)c([N+](=O)[O-])c1
inactive: EKVX NSCLC 15.8% | SN12C renal 15.8% | TK-10 renal 16.6% | A498 renal 25.7% | CCRF-CEM leukemia 18.6% | SR leukemia 31.8% | OVCAR-8 ovarian 17.8% | OVCAR-5 ovarian 44.3% | OVCAR-4 ovarian 16.5% | SK-OV-3 ovarian 34% | IGROV1 ovarian 22.4% | OVCAR-3 ovarian 10.1% | HS 578T breast 55.8% | NCI/ADR-RES ovarian 14.1%
active: SK-MEL-2 melanoma 2.67% | UO-31 renal 8.43% | ACHN renal 4.79% | MOLT-4 leukemia 5.48% | RPMI-8226 leukemia -28%

OC(COc1ccccc1Cl)CN1CCN(c2ccc(Cl)cc2)CC1 (stereo not drawn)
inactive: SK-MEL-2 melanoma 126% | EKVX NSCLC 106% | SN12C renal 106% | UO-31 renal 81.7% | TK-10 renal 117% | ACHN renal 94.6% | A498 renal 78.6% | CCRF-CEM leukemia 46% | MOLT-4 leukemia 95.3% | SR leukemia 92.3% | RPMI-8226 leukemia 86.6% | OVCAR-8 ovarian 104% | OVCAR-5 ovarian 81.9% | OVCAR-4 ovarian 91.7% | SK-OV-3 ovarian 114% | IGROV1 ovarian 96% | OVCAR-3 ovarian 106% | NCI/ADR-RES ovarian 115%

CC(=O)Nc1ccc([I+]c2ccc([N+](=O)[O-])cc2)cc1
inactive: SK-MEL-2 melanoma 103% | EKVX NSCLC 88.7% | SN12C renal 88.3% | UO-31 renal 60.8% | TK-10 renal 87.4% | ACHN renal 89.7% | A498 renal 104% | CCRF-CEM leukemia 89.2% | MOLT-4 leukemia 86.9% | SR leukemia 87.7% | RPMI-8226 leukemia 92.7% | OVCAR-8 ovarian 95% | OVCAR-5 ovarian 116% | OVCAR-4 ovarian 90% | SK-OV-3 ovarian 94.4% | IGROV1 ovarian 80.8% | OVCAR-3 ovarian 94.9% | NCI/ADR-RES ovarian 113%
